Our source for the Potency values is PubChem BioAssay (Tox21).

“And” between values parts separate entries of the source, which are not always exact repeats. Equal values may be shown once. Results filed as inconclusive are left out. Some structures have more than one record in an assay (separate samples or runs), and their calls can disagree. The source made the active and inactive calls. Unless noted, calls follow the shape of the full dose curve.

A short description of test [1]: qHTS assay to identify small molecule antagonists of the sonic hedgehog signaling (Shh) pathway (AID 1259369). Also: nearly all actives have a fitted effect of over 45% in size. Also: potency is read from the fitted curve at half-maximal effect. In a few lines:
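Stable Gli1-Luc reporter NIH/3T3 clone; quantitative HTS in stimulated mode with conditioned medium. Luminescence measured after 24hr compound treatment at 37 C.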
(In general: Quantitative high-throughput screening tests each substance at several concentrations.)

Test [2] has as its target Estrogen receptor beta (Homo sapiens) (UniProt Q92731). The test is described as follows: qHTS assay to identify small molecule agonists of the estrogen receptor beta (ER-beta) signaling pathway (AID 1259377; active = well fitted activation curve with a large enough effect in the signal ratio in the repeat runs, not every such curve was filed as active; the % refers to the signal ratio). In a few lines:
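Agonist mode cell assay in GripTite HEK293T cells expressing an ER-beta fusion that drives beta-lactamase from an Upstream Activator Sequence; 16 hr compound exposure at 37C, then 2 h LiveBLAzer B/G FRET substrate at room temperature, fluorescence read-out.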

Test [3] has the same target. The test is described as follows: qHTS assay to identify small molecule antagonists of the estrogen receptor beta (ER-beta) signaling pathway (AID 1259378; active = well fitted inhibition curve with a large enough effect in the signal ratio in the repeat runs, not every such curve was filed as active; the % refers to the signal ratio; also: potency is read from the fitted curve at half-maximal effect). In outline:
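Antagonist mode: compounds added to beta-lactamase reporter HEK293T ER-beta-UAS cells stimulated with E2 (1nM final), 16 hr at 37C. LiveBLAzer B/G FRET substrate, 2 hours room temperature, fluorescence read-out.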

Test [4] is described as follows: qHTS assay to identify small molecule agonists of the androgen receptor (AR) signaling pathway in the presence of an antagonist - cell viability counter screen (AID 1259379; active = well fitted curve in the direction sought with a large enough effect in the repeat runs; an effect the other way counts as inactive or inconclusive; also: nearly all actives have a fitted effect of over 25% in size; also: potency is read from the fitted curve at half-maximal effect). In a few lines: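 Nilutamide-containing (3.0uM final) MDA-kb2 cultures, 3,000 cells/well, were treated with compounds across 15 concentrations. After 16 hr at 37C with no CO2, cell viability was determined by CellTiter-Fluor fluorescence in the luciferase assay wells.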

Test [5] is described as follows: qHTS assay to identify small molecule agonists of the estrogen receptor beta (ER-beta) signaling pathway - cell viability counter screen (AID 1259380; active = well fitted curve in the direction sought with a large enough effect in the repeat runs; an effect the other way counts as inactive or inconclusive; also: nearly all actives have a fitted effect of over 30% in size; also: potency is read from the fitted curve at half-maximal effect). In a few lines: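 Steps: plate ER-beta-UAS-bla HEK293T cells, rest 6 hr; add compounds in DMSO; incubate 16 hr at 37C, 5% CO2; add FRET substrate 2 hr; add CellTiter-Glo, wait 30 min at room temperature; read luminescence.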

The nature of test [6]: qHTS assay to identify small molecule antagonists of the estrogen receptor beta (ER-beta) signaling pathway - cell viability counter screen (AID 1259382; active = well fitted curve in the direction sought with a large enough effect in the repeat runs; an effect the other way counts as inactive or inconclusive; also: nearly all actives have a fitted effect of over 55% in size; also: potency is read from the fitted curve at half-maximal effect). In a few lines: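 Viability is scored by CellTiter-Glo luminescence (30 min, room temperature) in ER-beta-UAS-bla HEK293T wells already read for reporter fluorescence. Compound exposure lasts 16 hr at 37C alongside 1nM 17-beta-estradiol in charcoal-stripped serum medium.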

Test [7] deals with Thyrotropin receptor (Homo sapiens) (UniProt P16473). The test is described as follows: qHTS assay to identify small molecule antagonists of the thyroid stimulating hormone receptor (TSHR) signaling pathway (AID 1259385). Also: nearly all actives have a fitted effect of over 20% in size. Also: potency is read from the fitted curve at half-maximal effect. In a few lines:
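Antagonist mode: compound-treated TSHR-expressing HEK293 cells were stimulated with 1.5 ng/mL TSH (final) in presence of Ro20-1724 for 30 min at RT. HTRF cAMP detection after 1 h; each compound tested at 15 concentrations, triplicate.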

Test [8] deals with Androgen receptor (Homo sapiens) (UniProt P10275). The test is described as follows: qHTS assay to identify small molecule agonists of the androgen receptor (AR) signaling pathway in the presence of an antagonist (AID 1259381). Also: nearly all actives have a fitted effect of over 15% in size. In outline: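 Reporter-gene luminescence from MDA-kb2 cells exposed 16hr at 37C (0% CO2) to 15-point compound titrations with 3.0uM final nilutamide as AR antagonist.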
Chain of Androgen receptor (Homo sapiens) (P10275 whole entry, looked up): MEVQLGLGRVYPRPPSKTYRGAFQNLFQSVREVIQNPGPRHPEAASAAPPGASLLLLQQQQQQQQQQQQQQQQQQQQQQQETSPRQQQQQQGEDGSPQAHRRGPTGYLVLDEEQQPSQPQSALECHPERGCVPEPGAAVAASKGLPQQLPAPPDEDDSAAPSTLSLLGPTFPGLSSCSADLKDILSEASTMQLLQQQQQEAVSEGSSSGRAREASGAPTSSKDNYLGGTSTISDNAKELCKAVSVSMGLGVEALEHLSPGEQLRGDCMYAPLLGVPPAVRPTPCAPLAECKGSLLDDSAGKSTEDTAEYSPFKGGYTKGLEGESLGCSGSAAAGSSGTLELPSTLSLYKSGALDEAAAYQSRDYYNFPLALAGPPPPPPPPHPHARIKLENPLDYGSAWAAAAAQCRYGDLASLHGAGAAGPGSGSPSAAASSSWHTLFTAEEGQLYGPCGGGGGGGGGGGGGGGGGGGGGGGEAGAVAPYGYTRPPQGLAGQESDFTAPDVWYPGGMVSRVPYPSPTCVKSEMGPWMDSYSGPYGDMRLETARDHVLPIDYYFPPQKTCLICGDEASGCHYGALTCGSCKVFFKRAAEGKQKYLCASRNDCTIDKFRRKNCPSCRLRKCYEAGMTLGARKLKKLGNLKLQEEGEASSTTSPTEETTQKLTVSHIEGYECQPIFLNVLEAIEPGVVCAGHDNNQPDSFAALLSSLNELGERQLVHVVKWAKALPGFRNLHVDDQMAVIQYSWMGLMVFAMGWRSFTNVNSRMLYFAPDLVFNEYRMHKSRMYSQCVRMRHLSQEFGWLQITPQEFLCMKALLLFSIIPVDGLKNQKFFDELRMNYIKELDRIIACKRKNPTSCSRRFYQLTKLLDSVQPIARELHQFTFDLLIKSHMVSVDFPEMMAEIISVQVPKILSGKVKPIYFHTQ

Test [9] deals with Estrogen receptor (Homo sapiens) (UniProt P03372). The test is described as follows: qHTS assay to identify small molecule agonists of the estrogen receptor alpha (ER-alpha) signaling pathway in the presence of an antagonist (AID 1259383). Also: top concentration of the series differs between compounds; nearly all actives have a fitted effect of over 15% in size. In a few lines: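 Readout was ERE-driven luciferase luminescence in VM7Luc4E2 cells, which express full-length ER-alpha endogenously. Compounds were tested at 15 concentrations for 22hr alongside 10.0nM ICI-182,780 (final concentration).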
Chain of Estrogen receptor (Homo sapiens) (P03372 whole entry, looked up): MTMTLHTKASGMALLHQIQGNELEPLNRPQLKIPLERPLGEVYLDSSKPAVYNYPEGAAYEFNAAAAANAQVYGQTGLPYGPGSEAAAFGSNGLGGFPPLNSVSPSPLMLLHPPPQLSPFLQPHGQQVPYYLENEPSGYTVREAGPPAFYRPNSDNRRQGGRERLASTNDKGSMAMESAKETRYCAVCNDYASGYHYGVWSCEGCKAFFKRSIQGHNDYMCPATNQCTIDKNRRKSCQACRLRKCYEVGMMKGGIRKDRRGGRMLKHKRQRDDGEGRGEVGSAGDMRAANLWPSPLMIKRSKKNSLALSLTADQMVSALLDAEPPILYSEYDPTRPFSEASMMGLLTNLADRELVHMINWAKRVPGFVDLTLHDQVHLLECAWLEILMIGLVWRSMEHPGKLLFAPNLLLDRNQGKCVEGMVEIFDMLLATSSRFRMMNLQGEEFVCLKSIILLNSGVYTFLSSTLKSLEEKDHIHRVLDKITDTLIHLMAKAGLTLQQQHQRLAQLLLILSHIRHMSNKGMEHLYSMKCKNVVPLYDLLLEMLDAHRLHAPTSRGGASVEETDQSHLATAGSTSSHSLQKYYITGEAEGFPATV

Test [10] is described as follows: qHTS assay to identify small molecule agonists or antagonists of the thyroid stimulating hormone receptor (TSHR) signaling pathway - wild type cell line counter screen (AID 1259384). In a few lines: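 Counter screen in untransfected Hek293: compounds (15-point titration, triplicate) plus phosphodiesterase inhibitor Ro20-1724 added after 18 h plating; 30 min RT. Intracellular cAMP via competitive d2/cryptate immunoassay, 1 h incubation.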

Chain of Estrogen receptor beta (Homo sapiens) (Q92731 whole entry, looked up, the tested form may be a part): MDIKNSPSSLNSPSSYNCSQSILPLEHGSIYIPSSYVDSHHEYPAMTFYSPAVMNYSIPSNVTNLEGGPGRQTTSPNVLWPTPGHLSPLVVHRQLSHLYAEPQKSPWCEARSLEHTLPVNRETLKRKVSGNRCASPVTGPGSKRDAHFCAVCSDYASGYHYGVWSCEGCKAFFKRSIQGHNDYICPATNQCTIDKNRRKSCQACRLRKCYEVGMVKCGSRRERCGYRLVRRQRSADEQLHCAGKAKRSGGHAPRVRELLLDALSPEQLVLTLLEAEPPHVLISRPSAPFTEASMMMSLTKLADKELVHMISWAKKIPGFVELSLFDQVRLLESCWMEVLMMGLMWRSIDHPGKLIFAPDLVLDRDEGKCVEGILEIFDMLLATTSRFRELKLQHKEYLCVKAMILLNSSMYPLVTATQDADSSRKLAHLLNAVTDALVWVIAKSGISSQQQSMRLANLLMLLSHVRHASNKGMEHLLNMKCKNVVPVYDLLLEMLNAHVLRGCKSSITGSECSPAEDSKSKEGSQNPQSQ
Chain of Thyrotropin receptor (Homo sapiens) (P16473 whole entry, looked up): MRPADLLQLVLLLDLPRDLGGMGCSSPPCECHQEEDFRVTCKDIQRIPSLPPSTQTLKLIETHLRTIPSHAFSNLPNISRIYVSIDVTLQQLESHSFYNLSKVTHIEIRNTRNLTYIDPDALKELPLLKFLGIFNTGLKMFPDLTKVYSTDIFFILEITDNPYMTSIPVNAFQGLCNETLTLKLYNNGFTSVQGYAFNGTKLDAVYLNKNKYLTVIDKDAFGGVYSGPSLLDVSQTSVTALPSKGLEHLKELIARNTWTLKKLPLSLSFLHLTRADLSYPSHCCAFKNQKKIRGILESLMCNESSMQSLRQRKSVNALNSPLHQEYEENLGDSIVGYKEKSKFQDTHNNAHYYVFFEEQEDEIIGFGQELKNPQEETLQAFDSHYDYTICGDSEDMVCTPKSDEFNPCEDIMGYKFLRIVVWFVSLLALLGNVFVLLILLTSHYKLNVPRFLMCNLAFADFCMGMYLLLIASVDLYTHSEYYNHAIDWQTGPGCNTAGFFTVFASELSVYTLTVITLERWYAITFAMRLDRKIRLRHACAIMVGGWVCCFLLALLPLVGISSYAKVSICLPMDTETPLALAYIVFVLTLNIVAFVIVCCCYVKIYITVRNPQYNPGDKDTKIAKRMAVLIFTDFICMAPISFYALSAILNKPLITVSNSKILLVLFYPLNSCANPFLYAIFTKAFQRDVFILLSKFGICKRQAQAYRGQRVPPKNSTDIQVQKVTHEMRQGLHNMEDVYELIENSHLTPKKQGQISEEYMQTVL

For `Nc1cc(Cl)ccc1Cl`, the Potency entry in [1], in test [2], in test [3], in test [4], in test [5] and in test [6] was “inactive” each time. For the same compound, the Potency result in [7] was “inactive”.
For `CCCCCCC[CH2][Sn]([Cl])([Cl])[CH2]CCCCCCC`, the Potency entry in test [1], in test [2], in test [8], in test [6], in test [9] and in [10] was “inactive” each time. Also, in test [7], the Potency entry is “inactive”. Further, the Potency in test [3] was 48.5 µM (active).
With `CNC(=O)/C=C(\C)OP(=O)(OC)OC`, the Potency result in test [1], in test [2], in test [3], in test [4], in test [5] and in test [6] was “inactive” in each case. Also, the Potency result in [9], in [10] and in [7] was “inactive” throughout.
As for `COc1ccc2c(c1OC)C(=O)O[C@@H]2[C@H]1c2cc3c(cc2CCN1C)OCO3`, the Potency entry in test [1], in [2], in test [3], in [4], in [5] and in test [8] was “inactive” each time. The Potency result in test [6], in [10] and in test [7] was “inactive” throughout.
In the case of `CN1[C@@H]2CC[C@H]1CC(O)C2` (stereo not given in full), the Potency result in [1], in [2], in [3], in [4], in test [5] and in [6] was “inactive” in each case. In test [9], the Potency entry was “inactive”.
Consider `O=S(=O)(O)F`, for which the Potency result in test [1], in [2], in test [3], in test [5], in [6] and in test [9] was “inactive” each time. Besides, the Potency entry in [10] and in [7] was “inactive” in each case.
With `c1ccc2nc(N3CCNCC3)ccc2c1`, the Potency entry in test [1], in [2], in test [3], in [4], in test [6] and in test [9] was “inactive” in each case. For the same compound, the Potency in test [5] is 23.7 µM (active).
With `COc1ccc(Cc2nccc3cc(OC)c(OC)cc23)cc1OC`, the Potency in [1] was 1.88 µM (active); in [4] it was 18.8 µM (active). Besides, the Potency entry in test [2], in test [3], in test [5], in [8], in test [6] and in test [7] was “inactive” throughout.
For the compound `CC(C)N(C(=O)CCl)c1ccccc1`, the Potency was 12.2 µM (active) and 9.69 µM (active) in test [1]; 9.69 µM (active) in test [3]; 54.5 µM (active) and 27.3 µM (active) in test [5]. Also, the Potency result in test [2], in test [8], in test [9] and in test [7] was “inactive” in each case.
As to `CC(C)c1c(CN(C)C(C)Cc2ccccc2)n(C)n(-c2ccccc2)c1=O` (stereo not given), the Potency entry in [1], in test [2], in [4], in test [6], in [9] and in test [10] was “inactive” throughout. The Potency in test [3] is 21.1 µM (active); in test [5], 6.68 µM (active).
In the case of `Nc1nc(N)nc(Cl)n1`, the Potency result in [1], in test [2], in test [3], in test [4], in test [5] and in test [6] was “inactive” in each case. In addition, the Potency result in test [9], in test [10] and in [7] was “inactive” in each case.
In the case of `CCOC(=O)Cc1ccccc1`, the Potency entry in test [1], in test [2], in test [3], in test [4], in [5] and in [8] was “inactive” throughout. In addition, the Potency entry in test [6], in [9], in test [10] and in test [7] was “inactive” each time.
In the case of `CNC(=O)Oc1cc(C)cc(C(C)C)c1`, the Potency entry in test [1], in [2], in test [3], in test [4], in test [6] and in test [9] was “inactive” throughout.
As for `ClC(Cl)C(Cl)(Cl)Cl`, the Potency result in test [1], in test [2], in [3], in test [4], in test [5] and in test [6] was “inactive” each time. For the same compound, the Potency entry in [9], in [10] and in [7] was “inactive” throughout.
For `CCC(C)Nc1c([N+](=O)[O-])cc(C(C)(C)C)cc1[N+](=O)[O-]` (stereo not given), the Potency result in [1], in test [2], in test [3], in test [4], in test [6] and in test [9] was “inactive” throughout.
For the compound `COc1nc(C)nc(NC(=O)NS(=O)(=O)c2ccccc2Cl)n1`, the Potency result in [1], in test [3], in test [4], in test [5], in test [6] and in test [9] was “inactive” in each case. Also, the Potency entry in [10] and in test [7] was “inactive” in each case.
Regarding `Cc1ccc([N+](=O)[O-])[c]2c1[O][Hg]2`, the Potency in test [1] is 0.266 µM (active); in [4], 13.3 µM (active); in test [6], 5.31 µM (active); in test [7], 21.1 µM (active). The Potency entry in [2], in test [8] and in test [9] was “inactive” throughout.
As to `CC1CN1` (stereo not given), the Potency result in test [1], in test [3], in test [4], in test [5], in [6] and in test [9] was “inactive” throughout. For the same compound, the Potency result in [10] and in test [7] was “inactive” each time.
`O=[N+]([O-])c1ccccc1-c1ccccc1`: the Potency result in test [1], in test [3], in test [4], in [5], in test [6] and in test [9] was “inactive” throughout. Moreover, the Potency result in test [10] is “inactive”.
Regarding `Nc1ccc(N=Nc2ccccc2)cc1`, the Potency in test [1] and in test [3] was 21.7 µM (active) throughout. Further, the Potency entry in test [6], in [9] and in [10] was “inactive” each time.
Consider `CNC(=O)CSP(=O)(OC)OC`, for which the Potency entry in test [1], in test [3], in test [4], in test [5], in test [6] and in test [9] was “inactive” in each case. In addition, the Potency entry in test [10] and in [7] was “inactive” in each case.
As for `Oc1cccc(Cl)c1Cl`, the Potency result in test [1], in test [3], in test [4], in [9] and in [7] was “inactive” in each case.
In the case of `CCNc1nc(NC(C)C(C)C)nc(SC)n1` (stereo not given), in test [1], the Potency is 4.86 µM (active). In addition, the Potency result in [3], in test [4], in [5], in test [6] and in [9] was “inactive” in each case.
With `CCCCc1ccccc1`, the Potency entry in test [1], in [3], in test [4], in test [5], in [6] and in test [9] was “inactive” each time. The Potency result in test [10] and in test [7] was “inactive” in each case.
Take `CCCCCCCCCCCCCCn1cc[n+](C)c1`: the Potency was 122 nM (active) and 42.8 nM (active) in test [1]; 30.7 µM (active) and 60.4 µM (active) in [5]; 34.4 µM (active) and 34 µM (active) and inactive in test [6]. In addition, the Potency result in test [3] and in test [9] was “inactive” in each case.
